What all share (type): functional
The target in test [1] is Solute carrier family 2, facilitated glucose transporter member 1 (Homo sapiens) (UniProt P11166). As to the kind of experiment: ST_JUDE_LEISH: Cytotoxicity at 2uM final concentration against transgenic Leishmania Mexicana promastigotes LmGLUT1 that are glucose transport deficient and complemented with the human glucose transporter GLUT1. Activity is measured by DNA content using SYBR green in vitro.

The target in test [2] is Hexose transporter 1 (Plasmodium falciparum) (UniProt O97467). As to the kind of experiment: ST_JUDE_LEISH: Cytotoxicity at 2uM final concentration against transgenic Leishmania Mexicana promastigotes LmPfHT that are glucose transport deficient and complemented with the Plasmodium falciparum hexose transporter. Activity is measured by DNA content using SYBR green in vitro.

Test [3] deals with Glucose transporter (Leishmania mexicana) (UniProt O61059). The test can be described thus: ST_JUDE_LEISH: Cytotoxicity at 2uM final concentration against transgenic Leishmania Mexicana promastigotes LmGT2 that are glucose transport deficient and complemented with the L. Mexicana glucose transporter 2. Activity is measured by DNA content using SYBR green in vitro.

Chain of Solute carrier family 2, facilitated glucose transporter member 1 (Homo sapiens) (P11166 whole entry): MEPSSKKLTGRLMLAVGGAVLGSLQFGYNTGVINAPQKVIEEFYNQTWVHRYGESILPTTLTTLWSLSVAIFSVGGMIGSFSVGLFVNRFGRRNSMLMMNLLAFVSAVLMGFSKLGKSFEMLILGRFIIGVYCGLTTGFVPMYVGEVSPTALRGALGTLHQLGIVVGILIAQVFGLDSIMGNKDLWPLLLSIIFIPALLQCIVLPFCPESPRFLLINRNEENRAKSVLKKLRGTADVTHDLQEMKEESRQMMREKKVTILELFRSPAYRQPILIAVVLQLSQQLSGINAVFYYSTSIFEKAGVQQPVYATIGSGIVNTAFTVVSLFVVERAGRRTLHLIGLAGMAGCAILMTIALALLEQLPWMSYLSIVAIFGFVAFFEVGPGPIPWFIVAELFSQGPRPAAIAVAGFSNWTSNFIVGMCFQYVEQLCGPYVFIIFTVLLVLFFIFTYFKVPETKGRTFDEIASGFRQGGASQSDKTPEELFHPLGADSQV

As to `NS(=O)(=O)Cc1cccc(-c2ccnc3ccc(-c4cccc(S(N)(=O)=O)c4)cc23)c1`, the results for the inhibition in test [1], in test [2] and in test [3] were 3.2%, 0.84% and 1.72%, respectively.
Take `O=C(Nc1cccc(CN2CCN(C(=O)c3cccc(Cl)c3)CC2)c1)c1cccs1`: the inhibition in test [1] was 5.62%; in test [2], 4.14%; in test [3] it was 2.57%.
The matching figures for `Cc1ccc(CN2CCCN(Cc3ccc(C(=O)Nc4ccc(Cl)cc4)cc3)CC2)s1`: 2.49%, 2.74% and 0.05%.
Turning to `c1cncc(CN2CCN(Cc3ccc(-c4ccc(-c5nc6ccccc6[nH]5)s4)cc3)CC2)c1`, the inhibition was 12.2% in test [1], 7.69% in test [2] and 1.44% in test [3].
With `COc1ccc(-c2cccc(NC(=O)c3cccc(F)c3)c2)cc1CN1CCCN(C)CC1`, the figures for the inhibition in test [1], in test [2] and in test [3] were 2.17%, 1.16% and -0.49%, respectively.
Take `Cc1c(CNCCCNc2nc3ccccc3[nH]2)[nH]c2cc(Cl)cc(Cl)c12`: the inhibition came to 25.5% in test [1], 49.4% in test [2] and 41.6% in test [3].
On to `CC1(C)CCC(C)(C)c2c1ccc(C1CCN(CCCCNC(=O)c3ccc(-c4ccc(C#N)cc4)cc3)CC1)c2O`, for which the values for the inhibition in test [1], in test [2] and in test [3] were 0.66%, 0.22% and 0.63%, respectively.
The matching figures for `CCCCCCOc1ccc(C(=O)NCCCC2CCCN(CCCCCNC(=O)C=Cc3ccc(Cl)c(Cl)c3)C2)cc1` (stereo not given): -0.52%, 0.51% and 1.31%.
On to `O=C(/C=C/c1ccc(Cl)c(Cl)c1)NCCCCCN1CCC(NC(=O)Nc2ccccc2F)CC1`, for which the inhibition in test [1] was 0.1%; in test [2], 4.13%; in test [3], -0.91%.
With `O=C(NCC(CCCN1CCC(c2c[nH]c3ccccc23)CC1)c1ccccc1)Nc1ccc(Cl)c(Cl)c1` (stereo not given), the inhibition in test [1] was found to be 4.09%; in test [2] it was 2.82%; in test [3], 2.69%.
The matching figures for `CC1(C)N=C(N)N=C(N)N1OCCCOc1cccc(C(=O)O)c1`: 5.03%, 5.61% and 3.22%.
With `O=C(Cc1c[nH]cn1)Nc1ccc(-c2cccc(-c3nc4cc(C(F)(F)F)ccc4[nH]3)c2)cc1`, the inhibition was -0.04% in test [1], 0.42% in test [2] and 1.12% in test [3].
Turning to `CCC(CC)C(CC(=O)NC(C)(C)CCc1ccccc1OC)Nc1ccc(C#N)c2ccccc12` (stereo not given), the inhibition in test [1] is 4.46%; in test [2] it was 3.53%; in test [3], 3.55%.
`Cc1[nH]c(C)c(-c2ccc(CCc3ccc(C(F)(F)F)cc3)nc2)c(=O)c1Cl`: the inhibition in test [1] came out at 2.59%; in test [2] it was 3.29%; in test [3] it was 0.56%.
In the case of `N#Cc1ccc2c(c1)CN(CCC1CCC(NC(=O)c3cc4cc(OC(F)(F)F)ccc4[nH]3)CC1)CC2` (stereo not given), the inhibition in test [1] amounted to 3.11%; in test [2], 2.72%; in test [3] it was 0.85%.
For `O=C(c1cc(-c2ccccc2O)on1)N1CCN(C(c2ccccc2)c2ccccc2)CC1` the same measures were -0.36%, -0.36% and 0.34%.
As to `Clc1ccc2c(N3CCN(CCN4CCN(c5ccnc6cc(Cl)ccc56)CC4)CC3)ccnc2c1`, the figures for the inhibition in test [1], in test [2] and in test [3] were 0.09%, 0.23% and 0.08%, respectively.
On to `CN(C)CCCOc1ccc(CN2CC[C@H](NC(=O)c3ccc(Cl)c(Cl)c3)C2)cc1Cl`, for which the inhibition in test [1] was 13.3%; in test [2], 10.7%; in test [3], 8.69%.
As to `CC(=O)c1ccc(NC(=O)C2c3ccccc3C(=O)N(CC(C)C)C2c2cccs2)cc1` (stereo not given), the inhibition was -0.43% in test [1], 0.9% in test [2] and 0.34% in test [3].
In the case of `COc1ccc(-c2cnc3ccc(NC4CCC(O)CC4)nn23)cn1` (stereo not given), the inhibition in test [1] stood at 2.52%; in test [2] it was 0.45%; in test [3], 0.93%.
Take `CCCCCCC(C)c1cc(O)c2c(c1)OC(=O)CC2(CC)c1ccccn1` (stereo not given): the results for the inhibition in test [1], in test [2] and in test [3] were 1.55%, 3.13% and 1.77%, respectively.
For `COc1ccc(NC(=O)Nc2ccc(-c3ccc(-c4nc5cccc(C)c5[nH]4)s3)cc2)cc1` the same measures were 4.04%, 4.64% and 3.71%.
On to `O=C(Nc1ccc(Cl)c(Cl)c1)Nc1ccc2c(c1)CCNCC2`, for which the inhibition in test [1] is -0.33%; in test [2] it was 0.96%; in test [3] it was 0.79%.
For the molecule `CC(C)(C)c1cc(Cn2ccnc2)cc(C(C)(C)C)c1O`, the figures for the inhibition in test [1], in test [2] and in test [3] were 6.9%, 9.32% and 4.9%, respectively.
As to `O=C(/C=C/c1ccc(Cl)c(Cl)c1)NCCCCCCN1CCCN(C(=O)Nc2cccc(C(F)(F)F)c2)CC1`, the inhibition in test [1] was determined as 5.59%; in test [2] it was 4.35%; in test [3], 0.59%.
Regarding `CCCCCN1CCCC1CNS(=O)(=O)c1cccc(C(=O)Nc2cccc(C#N)c2)c1` (stereo not given), the inhibition in test [1] was 2.62%; in test [2], 4.82%; in test [3], 3.88%.
With `O=S(=O)(c1cccc(F)c1)c1ccc(Nc2ncnc3cc(Br)sc23)cc1Cl`, the inhibition in test [1] is 3.23%; in test [2], 2.8%; in test [3], -1.17%.
For `N#Cc1cccc(C(=O)N2CCOC(CCN3CCC(c4ccccc4)CC3)(c3ccc(Cl)c(Cl)c3)C2)c1` (stereo not given), the inhibition was 4.51% in test [1], 2.24% in test [2] and 2.33% in test [3].
In the case of `COc1ccc(Nc2nc(N/N=C/c3ccc(O)cc3)nc(Nc3ccc([N+](=O)[O-])cc3)n2)cc1`, the results for the inhibition in test [1], in test [2] and in test [3] were 1.19%, 2.44% and 0.87%, respectively.
As to `COc1ccc2nc3ccccc3c(NCCN3CCN(C)CC3)c2c1`, the inhibition in test [1] amounted to 7.5%; in test [2], 5.93%; in test [3], 4.16%.
For `O=C(Nc1ccc2c(c1)CCN2C1CCN(Cc2cccc(C(F)(F)F)c2)C1)c1ccco1` (stereo not given), the values for the inhibition in test [1], in test [2] and in test [3] were -2.78%, 0.28% and -0.47%, respectively.
`Nc1c2ccccc2nc2cc([N+](=O)[O-])ccc12`: the results for the inhibition in test [1], in test [2] and in test [3] were 8.44%, 9.98% and 0.99%, respectively.
Turning to `O=C(Nc1ccc(Cl)cc1)N[C@H]1CCN(Cc2ccc(OCCCN3CCCCC3)cc2)C1`, the inhibition in test [1] was -0.92%; in test [2], 1.45%; in test [3] it was 0.1%.
`CCS(=O)(=O)c1ccc(/C(=N/OC)c2ccc[nH]2)cc1`: the results for the inhibition in test [1], in test [2] and in test [3] were 0.36%, 0.06% and 0.42%, respectively.
Take `Cc1ccn2c(N(Cc3ccccc3)C(=O)c3ccc(Cl)c(Cl)c3)c(-c3ccccc3)nc2c1`: the values for the inhibition in test [1], in test [2] and in test [3] were 4.28%, 3.03% and 0.79%, respectively.

Source of the values: ChEMBL document CHEMBL3433997, “St. Jude Leishmania screening dataset” (2016).
